Measurements taken from PubChem BioAssay (NCATS).
Unmarked numbers belong to inactive results. The source made the active and inactive calls. The rule behind the calls is not given here.

experiment: qHTS assay for small molecule activators of the human pregnane X receptor (PXR) signaling pathway (AID 720659); settings: DPX-2 HepG2 CYP3A4-luciferase, 24 h; series mostly up to 92.3 µM; activation: at the top concentration; note: 0% is about no effect

Row | SMILES | activation | outcome
1 | CO | -5.63% | –
2 | [O-][N+](=Nc1ccccc1)c1ccccc1 | 18% | –
3 | C[C@H]1O[C@@H](O[C@H]2[C@@H](O)C[C@H](O[C@H]3[C@@H](O)C[C@H](O[C@H]4CC[C@@]5(C)[C@H](CC[C@@H]6[C@@H]5C[C@@H](O)[C@]5(C)[C@@H](C7=CC(=O)OC7)CC[C@]65O)C4)O[C@@H]3C)O[C@@H]2C)C[C@H](O)[C@@H]1O | – | inactive
4 | O=C(OCc1ccccc1)c1ccc(O)cc1 | 2.92% | –
5 | OC[C@H]1O[C@@H]2O[C@H]3[C@H](O)[C@@H](O)[C@@H](O[C@H]4[C@H](O)[C@@H](O)[C@@H](O[C@H]5[C@H](O)[C@@H](O)[C@@H](O[C@H]6[C@H](O)[C@@H](O)[C@@H](O[C@H]7[C@H](O)[C@@H](O)[C@@H](O[C@H]1[C@H](O)[C@H]2O)O[C@@H]7CO)O[C@@H]6CO)O[C@@H]5CO)O[C@@H]4CO)O[C@@H]3CO | – | inactive
6 | Nc1ncnc2c1ncn2[C@H]1CC[C@@H](CO)O1 | – | inactive
7 | OB(O)O | – | inactive
8 | Oc1cccc(O)c1O | -1.85% | –
9 | CCCCC | 1.61% | –
10 | OC[C@H]1O[C@@](CO)(O[C@H]2O[C@H](CO)[C@@H](O)[C@H](O)[C@H]2O)[C@@H](O)[C@@H]1O | 13.5% | –
11 | Cc1ccc(S(=O)(=O)NCl)cc1 | -5.11% | –
12 | CC[C@H]1OC(=O)[C@H](C)[C@@H](O[C@H]2C[C@@](C)(OC)[C@@H](O)[C@H](C)O2)[C@H](C)[C@@H](O[C@@H]2O[C@H](C)C[C@H](N(C)C)[C@H]2O)[C@](C)(O)C[C@@H](C)CN(C)[C@H](C)[C@@H](O)[C@]1(C)O | -1.97% | –
13 | CCOC(C)OCC | -1.89% | –
14 | CC1=CCC2CC1C2(C)C (centres undefined) | -1.93% | –
